nsP2pro primary – blocks chikungunya virus nsP2 protease peptide cleavage. Q8JUX6. FRET peptide cleavage, nsP2pro, fluorescence 1 h. Potency, µM (highest dose often 24.9 µM), inactives show at the highest dose activity change, negative = inhibition, usual class: inhibitors. actives 1.1% (n = 31,000). AID 1964107; further: nearly all actives have a fitted effect of over 60% in size
Target sequence (Q8JUX6 whole entry, looked up): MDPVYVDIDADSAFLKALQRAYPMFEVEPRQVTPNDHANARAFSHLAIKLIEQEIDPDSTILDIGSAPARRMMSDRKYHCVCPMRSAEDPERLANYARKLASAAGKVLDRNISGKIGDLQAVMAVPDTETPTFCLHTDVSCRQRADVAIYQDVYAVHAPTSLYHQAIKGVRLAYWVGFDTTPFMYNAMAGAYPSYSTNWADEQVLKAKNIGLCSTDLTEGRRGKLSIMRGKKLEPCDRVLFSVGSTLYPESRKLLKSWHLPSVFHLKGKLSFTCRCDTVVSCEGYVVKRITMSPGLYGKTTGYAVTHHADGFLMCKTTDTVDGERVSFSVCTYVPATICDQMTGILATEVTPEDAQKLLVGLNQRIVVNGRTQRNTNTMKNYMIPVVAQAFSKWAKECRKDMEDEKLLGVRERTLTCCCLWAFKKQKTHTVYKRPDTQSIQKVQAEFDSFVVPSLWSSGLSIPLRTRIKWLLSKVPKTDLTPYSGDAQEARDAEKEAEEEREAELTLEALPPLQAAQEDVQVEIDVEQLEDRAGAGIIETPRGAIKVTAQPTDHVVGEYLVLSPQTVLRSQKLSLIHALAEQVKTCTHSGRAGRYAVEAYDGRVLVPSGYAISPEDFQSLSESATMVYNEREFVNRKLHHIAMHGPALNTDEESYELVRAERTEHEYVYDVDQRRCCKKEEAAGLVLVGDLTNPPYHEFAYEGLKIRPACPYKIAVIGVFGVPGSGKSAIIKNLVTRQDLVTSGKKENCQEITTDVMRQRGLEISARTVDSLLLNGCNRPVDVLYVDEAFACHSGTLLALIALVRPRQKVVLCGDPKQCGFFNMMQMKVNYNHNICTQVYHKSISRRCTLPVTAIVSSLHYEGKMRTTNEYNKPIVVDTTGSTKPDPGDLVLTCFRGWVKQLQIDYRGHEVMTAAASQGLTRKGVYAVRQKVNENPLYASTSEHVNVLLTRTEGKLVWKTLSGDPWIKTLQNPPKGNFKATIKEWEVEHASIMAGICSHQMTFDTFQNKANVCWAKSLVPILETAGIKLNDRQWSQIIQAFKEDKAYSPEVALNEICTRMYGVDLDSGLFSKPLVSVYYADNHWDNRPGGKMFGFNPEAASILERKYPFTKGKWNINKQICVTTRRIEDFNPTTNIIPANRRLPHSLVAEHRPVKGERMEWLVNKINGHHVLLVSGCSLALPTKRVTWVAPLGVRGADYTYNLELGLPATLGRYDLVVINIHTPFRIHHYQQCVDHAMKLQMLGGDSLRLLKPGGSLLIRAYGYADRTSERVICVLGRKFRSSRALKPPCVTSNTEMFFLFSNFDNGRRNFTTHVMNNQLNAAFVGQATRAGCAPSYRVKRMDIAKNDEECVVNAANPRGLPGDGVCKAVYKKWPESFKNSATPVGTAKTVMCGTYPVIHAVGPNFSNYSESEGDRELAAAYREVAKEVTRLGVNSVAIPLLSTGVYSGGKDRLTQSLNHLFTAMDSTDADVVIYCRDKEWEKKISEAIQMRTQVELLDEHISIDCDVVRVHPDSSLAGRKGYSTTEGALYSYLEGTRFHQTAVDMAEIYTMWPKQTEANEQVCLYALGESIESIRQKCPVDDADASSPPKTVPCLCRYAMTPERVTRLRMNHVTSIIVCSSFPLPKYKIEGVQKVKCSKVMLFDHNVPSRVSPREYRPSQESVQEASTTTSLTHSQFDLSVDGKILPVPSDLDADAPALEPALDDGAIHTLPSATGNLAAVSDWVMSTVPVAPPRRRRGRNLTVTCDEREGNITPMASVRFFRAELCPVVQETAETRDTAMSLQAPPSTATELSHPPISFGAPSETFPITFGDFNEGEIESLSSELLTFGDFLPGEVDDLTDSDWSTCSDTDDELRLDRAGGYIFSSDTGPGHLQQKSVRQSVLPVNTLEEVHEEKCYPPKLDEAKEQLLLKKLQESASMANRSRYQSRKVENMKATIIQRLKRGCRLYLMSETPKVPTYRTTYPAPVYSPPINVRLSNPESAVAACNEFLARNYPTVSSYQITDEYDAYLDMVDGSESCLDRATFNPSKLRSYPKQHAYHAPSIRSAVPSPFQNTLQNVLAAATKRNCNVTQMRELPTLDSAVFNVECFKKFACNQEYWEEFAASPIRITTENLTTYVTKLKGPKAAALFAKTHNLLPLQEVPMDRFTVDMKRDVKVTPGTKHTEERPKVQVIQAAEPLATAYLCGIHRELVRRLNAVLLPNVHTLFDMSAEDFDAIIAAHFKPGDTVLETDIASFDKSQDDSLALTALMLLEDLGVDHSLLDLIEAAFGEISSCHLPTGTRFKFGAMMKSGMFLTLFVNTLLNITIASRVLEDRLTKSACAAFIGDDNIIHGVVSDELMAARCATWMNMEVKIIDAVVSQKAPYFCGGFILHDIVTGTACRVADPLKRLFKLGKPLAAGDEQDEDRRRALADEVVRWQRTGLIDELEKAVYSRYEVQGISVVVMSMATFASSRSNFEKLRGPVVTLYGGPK
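Recombinant nsP2pro (150 nM) was preincubated with compound 15 min at room temperature in 10 mM Tris-HCl pH 8.0, 0.01% Tween 20. Peptide 2 FRET substrate (2.5 uM) was then added and fluorescence read after 1 h. Seven-point series, up to 25 uM.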
nsP2 cell sec – secondary cell-based test for CHIKV nsP2 protease inhibitors. shares compounds with nsP2pro primary. cell-based CHIKV nsP2 protease reporter assay. Potency, µM (top dose mostly 51.1 µM), inactives show at the highest dose activity change, negative = inhibition, usual class: inhibitors. actives 10% (n = 450). AID 1964100; further: nearly all actives have a fitted effect of over 70% in size
NSP2 full ctr – inhibits full-length CHIKV NSP2 enzyme | shares compounds with nsP2pro primary | Full-length CHIKV NSP2 protease enzymatic counterscreen | Potency, µM (titrated, usually from 50.7 µM), for the others: at the top dose activity change, negative = inhibition, usual class: inhibitors | actives 39% (n = 410) | AID 1964101; further: nearly all actives have a fitted effect of over 65% in size
Furin counter – inhibits human furin in a CHIKV nsP2 protease selectivity counterscreen; shares compounds with nsP2pro primary; Recombinant human furin enzymatic counterscreen, fluorogenic substrate; Potency, µM (doses to about 50.6 µM), for inactives: at the highest dose activity change, negative = inhibition, most hits filed as inhibitors; actives 6% (n = 410)
NS23 peptide cs – blocks CHIKV nsP2 protease cleavage of endogenous NS2/3 peptide | Purified CHIKV nsP2 protease, endogenous NS2/3 peptide cleavage | AID 1964103 | shares compounds with nsP2pro primary | actives 34% (n = 410) | Potency, µM (titrated, usually from 51 µM), inactives show at the highest dose activity change, negative = inhibition, most hits filed as inhibitors; further: nearly all actives have a fitted effect of over 55% in size
Papain cs – inhibits papain in a CHIKV nsP2 protease selectivity counterscreen; Potency, µM (series often up to 51 µM), for inactives: at the highest dose activity change, negative = inhibition, usual class: inhibitors; actives 5% (n = 410); purified papain protease activity, enzymatic inhibition; AID 1964104; shares compounds with nsP2pro primary
nsP2pro conf qHTS – confirmation of CHIKV nsP2 protease inhibitors; shares compounds with nsP2pro primary; CHIKV nsP2 protease enzymatic activity, qHTS; Potency, µM (highest dose often 25.5 µM), for the others: top-dose activity change, negative = inhibition, usual class: inhibitors; actives 43% (n = 410); further: nearly all actives have a fitted effect of over 75% in size
HCV NS3 counter – HCV NS3/4A protease inhibition, counterscreen; shares compounds with nsP2pro primary; HCV NS3/4A protease biochemical counterscreen; Potency, µM (series often up to 50.9 µM), most hits filed as inhibitors; actives 20% (n = 410); AID 1964106; further: nearly all actives have a fitted effect of over 55% in size
An asterisk follows results filed as active; i = inactive; ? = inconclusive; ! = repeats disagree; [ ] = dose if it differs, or a comment. The entries come from a sample that favours hits as a whole. The call rests on the fitted dose curve. On the % scale 0 is the no-effect control and ±100 the full control effect; potency means the concentration at half of the fitted maximal effect.

SMILES	nsP2pro primary	others
O=S(=O)(Cl)c1ccc(-c2ccccc2)cc1	-10%
CCCCN(CCCC)C(=S)[S-].CCCCN(CCCC)C(=S)[S-].[Zn+2]	0.56µM*	nsP2 cell sec=?;NSP2 full ctr=0.23µM*;Furin counter=7.3µM*;NS23 peptide cs=1.6µM*;Papain cs=4.1µM*;nsP2pro conf qHTS=0.36µM*;HCV NS3 counter=i
O=C(Nc1ccc(S(=O)(=O)Nc2ccccc2Cl)c(Cl)c1)c1ccccn1	2%
C=C1C(=O)O[C@@H]2C[C@H](C)[C@@H]3CC(=O)C(C)=C3C[C@H]12	0.44µM*	nsP2 cell sec=?;NSP2 full ctr=?;Furin counter=-7%;NS23 peptide cs=?;Papain cs=-3%;nsP2pro conf qHTS=?;HCV NS3 counter=i
Cc1cc(C)nc(NC(=S)N2CCN(c3cc(C(F)(F)F)nc4ccc(C(F)(F)F)cc34)CC2)c1	i
CC1=C2CC3C(CCC3(C)O)C(C)(O)CC2OC1=O (stereo unspecified)	55%
Cn1nnc(-c2ccc(-c3ccc(N4C[C@@H](CO)OC4=O)cc3F)cn2)n1	1%
Cc1sc2c(c1C)C(c1ccc(Cl)cc1)=N[C@H](CC(=O)NCCCCNC(=O)COc1cccc3c1C(=O)N([C@H]1CCC(=O)NC1=O)C3=O)c1nnc(C)n1-2	29%
Cc1ccc(C(=O)N2CCN(c3ccc([N+](=O)[O-])cc3)CC2)cc1Cl	-6%
CCOc1ccccc1NC(=O)C1=C(C)Nc2ncnn2C1c1sccc1C (stereo unspecified)	-15%
CN(C)C/C=C/C(=O)Nc1cc2c(Nc3ccc(F)c(Cl)c3)ncnc2cc1O[C@H]1CCOC1	298%
Cc1ccnc(NC(=S)N2CCCc3ccc(C(F)(F)F)cc32)c1	i
Cc1nc2cnccn2c1C(=O)N1CCC(C#N)CC1	-2%[39.2 µM]
CC(C)COC(=O)N1[C@@H](c2ccco2)[C@@H](CO)C[C@]12CCCCNC2=O	?	nsP2 cell sec=2%;NSP2 full ctr=-15%;Furin counter=-10%;NS23 peptide cs=?;Papain cs=-4%;nsP2pro conf qHTS=-18%;HCV NS3 counter=?
CC(C)=CCC[C@](C)(O[C@@H]1O[C@H](CO)[C@@H](O)[C@H](O)[C@H]1O)[C@H]1CC[C@]2(C)[C@@H]1[C@H](O)C[C@@H]1[C@@]3(C)CC[C@H](O)C(C)(C)[C@@H]3CC[C@]12C	-1%
O=C(Nc1cccc(Cc2ccccc2)c1)c1ccc(-c2cccc([N+](=O)[O-])c2)o1	5%
CCOC(=O)c1cccc(NCC2=CC(C)(C)Oc3ccc(OC)cc32)c1	-11%
CNS(=O)(=O)Cc1ccc2[nH]cc(CCN(C)C)c2c1	-19%
O=C(O)C1=C(CSc2nnnn2CS(=O)(=O)O)CS[C@@H]2[C@@H](NC(=O)[C@H](O)c3ccccc3)C(=O)N12	-23%
O=NCc1ccc([N+](=O)[O-])o1	-23%
O=C(Nc1ccc(=O)n2c1[C@@H]1C[C@@H](CN(C(=O)COc3ccccc3)C1)C2)c1ccccc1	0%
Cc1ncc(OC[C@@]2(c3cccc(F)c3)C[C@H]2C(=O)Nc2ccc(F)cn2)c(C)n1	-10%
CC1=C(C(=O)O)/C(=C\CO[C@@H]2O[C@H](CO)[C@@H](O)[C@H](O)[C@H]2O)C(OC(=O)/C=C/c2ccc(O)cc2)C1 (stereo partly specified)	14%[10 µM]
O=[N+]([O-])c1ccc(S(=O)(=O)N2CCN(c3ccnc4cc(Cl)ccc34)CC2)c([N+](=O)[O-])c1	?	nsP2 cell sec=5.6µM*;NSP2 full ctr=?;Furin counter=-10%;NS23 peptide cs=4.1µM*;Papain cs=-17%;nsP2pro conf qHTS=?;HCV NS3 counter=i
O=[N+]([O-])c1ccc(S(=O)(=O)Nc2cnc3ccccc3c2)cc1	6.3µM*	nsP2 cell sec=18%;NSP2 full ctr=3%;Furin counter=-6%;NS23 peptide cs=71%;Papain cs=5%;nsP2pro conf qHTS=7%;HCV NS3 counter=i
SMILES	nsP2pro primary	others
Cn1ccnc1CCOC(c1cc2nccc(C(=O)O)c2[nH]1)c1ccccc1Cl (stereo unspecified)	104%
COC(=O)c1c(NC(=O)CCCOc2ccc(C)cc2)sc2c1CCCC2	-34%
Cc1oc(C(O)c2ccccc2)nc1C(=O)Nc1ccncc1 (stereo unspecified)	4%[39.2 µM]
CC(=O)OC1C(=O)C2C3OCC4=C3[C@@](C)(CC[C@@H]4O)CC[C@]2(C)[C@H]1C(C)C (stereo partly specified)	-19%
CC(C)C1=NOC2(CCN(C3COC3)CC2)C1	2%[39.2 µM]
Cc1cc(Nc2ncnc3ccc(-c4ccc(CNCCS(C)(=O)=O)o4)cc23)ccc1Oc1ccn2ncnc2c1	1.2µM*	nsP2 cell sec=-13%;NSP2 full ctr=4.1µM*;Furin counter=-13%;NS23 peptide cs=?;Papain cs=?;nsP2pro conf qHTS=4.5µM*;HCV NS3 counter=?
C=C1C(=O)OC2/C=C(/C)C3=CC(=O)C(C)(CC(OC(=O)/C(C)=C/COC(C)=O)C12)O3 (stereo unspecified)	-6%[10 µM]
CCOC(=O)c1c(NC(=O)CCCOc2ccc(C(C)(C)C)cc2)sc2c1CCCC2	-13%
CC1CCC2(C=O)C(CO)=CCCC2C1(C)CC(=O)O (stereo unspecified)	209%
O=C(/C=C/c1ccc(O)c(O)c1)O[C@H]1[C@@H]2C=CO[C@@H](O[C@@H]3O[C@H](CO)[C@@H](O)[C@H](O)[C@H]3O)[C@@H]2[C@@]2(CO)O[C@@H]12	-7%[10 µM]
COC(=O)c1c(NC(=O)CCCOc2ccccc2C)sc2c1CCC(C)C2 (stereo unspecified)	-18%
COC1(C[S@@](=O)c2ccccc2)CCN(CCc2c[nH]c3ccc(F)cc23)CC1	?	nsP2 cell sec=49%;NSP2 full ctr=-9%;Furin counter=-2%;NS23 peptide cs=-18%;Papain cs=0%;nsP2pro conf qHTS=-18%;HCV NS3 counter=i
N#Cc1ccc(-c2ccc(C3Nc4ccccc4C(=O)N3O)o2)cc1 (stereo unspecified)	10µM*	nsP2 cell sec=23µM*;NSP2 full ctr=0%;Furin counter=-14%;NS23 peptide cs=-11%;Papain cs=-17%;nsP2pro conf qHTS=?;HCV NS3 counter=i
CS(=O)(=O)c1ncc(Cl)c(C(=O)N2CCN(c3cccc(Cl)c3)CC2)n1	1.6µM*	nsP2 cell sec=1.5µM*;NSP2 full ctr=5.8µM*;Furin counter=4%;NS23 peptide cs=8.2µM*;Papain cs=-3%;nsP2pro conf qHTS=4.5µM*;HCV NS3 counter=i
CN(C)c1cccc(NS(=O)(=O)c2ccc(NC(=O)Cc3ccc(Cl)c(Cl)c3)cc2)c1	-27%
O=C(NCCc1nc2ccccc2n1CCCc1ccccc1)C1CCCCC1	-15%
COc1cc(F)c(C(C)C)cc1-c1ccc(C(F)(F)F)cc1CN1C(=O)OC(c2cc(C(F)(F)F)cc(C(F)(F)F)c2)C1C (stereo unspecified)	29%
O=C1CCCC2=C1C(c1cccc(F)c1)N=C(Nc1nc3ccccc3o1)N2 (stereo unspecified)	-4%
COc1cc(/C=C2\CCCN([C@@H](C)c3ccc(F)cc3)C2=O)ccc1-n1cnc(C)c1	223%
CC(=O)OC1CC(O)C2(C)C(CC(OC(C)=O)C3(C)C2CCC2(C)C(c4ccoc4)C(=O)C4OC423)C1(C)C (stereo unspecified)	?	nsP2 cell sec=12%[17.6 µM];NSP2 full ctr=-18%[17.3 µM];Furin counter=-9%[17.3 µM];NS23 peptide cs=-9%[17.2 µM];Papain cs=-13%[17.2 µM];nsP2pro conf qHTS=-28%[8.62 µM];HCV NS3 counter=i
CCOc1ccc(NC(=O)c2nc(S(=O)(=O)Cc3ccccc3)ncc2Cl)cc1	145%
O=C(Nc1nnc(-c2ccco2)o1)c1ccncc1	-4%

Bioassay records (PubChem BioAssay)
